The source of these data is PubChem BioAssay (NCATS).

A short description of test [1]: NS1 protein of Zika virus - qHTS assay to identify small molecule inhibitors in human HEK 293 cells (AID 1347053). Note: nearly all actives have a fitted effect of over 55% in size. Summed up: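 Inhibition of NS1 expression was scored in HEK 293 cells given compound 1 h ahead of MR766 virus (MOI = 0.5). Following 24 h at 37 C, two anti-NS1 antibodies generated a TR-FRET signal, scaled between uninfected and infected controls.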
(Quantitative high-throughput screening tests each substance at several concentrations.)

Test [2] is described as follows: qHTS of pediatric cancer cell lines to identify multiple opportunities for drug repurposing: Primary screen for TC32 cells (AID 1347089). Note: nearly all actives have a fitted effect of over 60% in size. A digest of the protocol: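 A viability screen of TC32 cells was run over 48 h, with primary MIPE doses spanning 0.78 nM–46 µM and NPC doses 0.59 nM–46 µM. ATP luminescence (CellTiter-Glo) served as the read-out.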
Test [3] in a line: qHTS of pediatric cancer cell lines to identify multiple opportunities for drug repurposing: Primary screen for DAOY cells (AID 1347090). Note: nearly all actives have a fitted effect of over 55% in size. A digest of the protocol: (§1)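 Viability measured as metabolically active cells via CellTiter-Glo luminescence following 48 hours of compound exposure, 11-point dilutions in confirmatory testing. 500-1,000 cells/well plated 5 hours before dosing; controls were DMSO and 2.3 µM bortezomib.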

Test [4] can be described thus: qHTS of pediatric cancer cell lines to identify multiple opportunities for drug repurposing: Primary screen for SJ-GBM2 cells (AID 1347091). Summed up:
as §1

The nature of test [5]: qHTS of pediatric cancer cell lines to identify multiple opportunities for drug repurposing: Primary screen for A673 cells (AID 1347092). Note: nearly all actives have a fitted effect of over 45% in size. A digest of the protocol:
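Titration-based qHTS on A673 cells: MIPE compounds spanned 11 points (0.78 nM to 46 µM final), NPC compounds 8 points (0.59 nM to 46 µM final). Viability after 48 h was measured by ATP luminescence.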

Records with an inconclusive call do not appear. Calls of active or inactive are those of the source. Calls come from the whole dose curve; as a rule, active = well fitted curve in the direction sought with a large enough effect; inconclusive = small, poorly fitted or top-dose-only effect, or another doubt; inactive = no such curve, though single readings can be large; an effect the other way counts as inactive or inconclusive.
Potency is the fitted concentration of half-maximal effect.

`Cc1coc2ccccc2c1=O`: the Potency entry in test [1], in test [2], in test [3], in test [4] and in test [5] was “inactive” in each case.

For the molecule `C[N+]1(C)CCC(OC(=O)C(O)(c2ccccc2)C2CCCC2)C1` (stereo not given), the Potency entry in test [1], in test [2], in test [3], in test [4] and in test [5] was “inactive” in each case.

Consider `CC(C)=CCC/C(C)=C/CC/C(C)=C/CCC(=O)OC/C=C(\C)CCC=C(C)C`, for which the Potency entry in test [1], in test [2], in test [3], in test [4] and in test [5] was “inactive” in each case.

`CC(=O)c1cc2ccccc2s1`: the Potency entry in test [1], in test [2], in test [3], in test [4] and in test [5] was “inactive” in each case.

Regarding `O=C(O)[C@@H](O)[C@H](O)[C@H](O)[C@@H](O)C(=O)O`, the Potency result in test [1], in test [2], in test [3], in test [4] and in test [5] was “inactive” throughout.

Take `OCCCc1ccccc1`: the Potency entry in test [1], in test [2], in test [3], in test [4] and in test [5] was “inactive” throughout.

On to `CC(=O)Nc1c(I)c(NC(C)=O)c(I)c(C(=O)O)c1I`, for which the Potency result in test [1], in test [2], in test [3], in test [4] and in test [5] was “inactive” in each case.

On to `CN(C)CCN1CCN(c2cccc(Cl)c2)C1=O`, for which the Potency result in test [1], in test [2], in test [3], in test [4] and in test [5] was “inactive” each time.

On to `CCN(CC)CCN`, for which the Potency result in test [1], in test [2], in test [3], in test [4] and in test [5] was “inactive” in each case.

Regarding `O=C(O)c1cn(C2CC2)c2cc(Cl)c(F)cc2c1=O`, the Potency entry in test [1], in test [2], in test [3], in test [4] and in test [5] was “inactive” throughout.

Take `CNC(=O)c1cnn(-c2nc(N)c3ncn([C@@H]4O[C@H](CO)[C@@H](O)[C@H]4O)c3n2)c1`: the Potency entry in test [1], in test [2], in test [3], in test [4] and in test [5] was “inactive” throughout.

Consider `CCOC(=O)OCC/C(SC(=O)OCC)=C(\C)N(C=O)Cc1cnc(C)nc1N`, for which the Potency result in test [1], in test [2], in test [3], in test [4] and in test [5] was “inactive” in each case.

`CN1CC[C@H](c2c(O)cc(O)c3c(=O)cc(-c4ccccc4Cl)oc23)[C@H](O)C1`: the Potency in test [1] was 1.58 µM (active); in test [2] it was 0.592 µM (active); in test [3], 0.531 µM (active); in test [4], 0.106 µM (active); in test [5] it was 0.106 µM (active).

Regarding `CC(=O)N1CCN(c2ccc(O)cc2)CC1`, the Potency result in test [1], in test [2], in test [3], in test [4] and in test [5] was “inactive” in each case.

On to `Cc1onc(-c2c(Cl)cccc2Cl)c1C(=O)Cl`, for which the Potency entry in test [1], in test [2], in test [3], in test [4] and in test [5] was “inactive” in each case.

Regarding `C[C@@H](C1=C(CCN(C)C)Cc2ccccc21)c1ccccn1`, the Potency entry in test [1], in test [2], in test [3], in test [4] and in test [5] was “inactive” each time.

For the molecule `CCC(CN)=C(c1ccccc1)c1ccccc1`, the Potency result in test [1], in test [2], in test [3], in test [4] and in test [5] was “inactive” throughout.

On to `C[C@H](CN1CCCC1)C(=O)c1ccc(C(F)(F)F)cc1`, for which the Potency entry in test [1], in test [2], in test [3], in test [4] and in test [5] was “inactive” each time.

For the molecule `Cc1ccccc1N1CCN(CCc2nnc3n2CCCC3)CC1`, the Potency entry in test [1], in test [2], in test [3], in test [4] and in test [5] was “inactive” throughout.

For `O=C1CC(c2ccc(Cl)cc2)CC(=O)N1`, the Potency entry in test [1], in test [2], in test [3], in test [4] and in test [5] was “inactive” throughout.

Consider `O=C(O)Cc1ccccc1Oc1ccc(Cl)cc1Cl`, for which the Potency entry in test [1], in test [2], in test [3], in test [4] and in test [5] was “inactive” in each case.

With `CCCCC(=O)OCC(=O)[C@H]1[C@H](C)C[C@H]2[C@@H]3C[C@H](F)C4=CC(=O)C=C[C@]4(C)[C@@]3(F)[C@@H](O)C[C@@]21C`, the Potency result in test [1], in test [2], in test [3], in test [4] and in test [5] was “inactive” each time.

`CN(CC1(C)CCCO1)S(=O)(=O)c1ccc(Cl)c(S(N)(=O)=O)c1` (stereo not given): the Potency result in test [1], in test [2], in test [3], in test [4] and in test [5] was “inactive” in each case.

For the molecule `NS(=O)(=O)c1cc2c(cc1Cl)CN(C1CCCCC1)C2=O`, the Potency entry in test [1], in test [2], in test [3], in test [4] and in test [5] was “inactive” throughout.

Turning to `CCOC(=O)NNc1ccc(N(CC)CC(C)O)nn1` (stereo not given), the Potency entry in test [1], in test [2], in test [3], in test [4] and in test [5] was “inactive” in each case.
